The source made the active and inactive calls.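 The calls were made as follows: active = average half-effect concentration of 10 µM or less in every one of the four cell panels; inactive = the rest.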
These molecules were tested on H9c2 (assay: cardiomyocyte survival under oxidative or metabolic stress – cell-based, panel, H9c2 and HL-1, H2O2, 2-deoxyglucose, ATP luminescence, SAR follow-up (AID 651642)). Conditions: H9c2/HL-1 cardiomyocyte H2O2 oxidative damage, mean of runs, with H2O2.
In the case of `CCOC(=O)c1cccc(NC(=O)c2cc(-c3cc(OC)c(OC)c(OC)c3)nc3ccc(Cl)cc23)c1`, the outcome is reported as “inactive”. `COc1cc(-c2cc(C(=O)Nc3cccc(C(=O)NC4CC4)c3)c3ccccc3n2)cc(OC)c1OC` was tested, and the outcome was “active”. With `COc1cc(-c2cc(C(=O)Nc3cccc(C(N)=O)c3)c3ccccc3n2)cc(OC)c1OC` the outcome was “active”. For `COc1cc(-c2cc(C(=O)Nc3cccc(C(C)=O)c3)c3cccc(Cl)c3n2)cc(OC)c1OC`, the outcome was “inactive”. In the case of `COc1ccc2c(c1OC)C(=O)N1c3ccccc3C(=O)N(Cc3ccc(C)cc3C)C21` (configuration not stated), the outcome is reported as “inactive”. For `CCOC(=O)c1cccc(NC(=O)CNC(=O)c2cc(-c3cc(OC)c(OC)c(OC)c3)nc3ccc(OC)cc23)c1`, the outcome was “active”. With `COc1ccc2nc(-c3cc(OC)c(OC)c(OC)c3)cc(C(=O)Nc3cccc(C(C)=O)c3)c2c1` the outcome was “inactive”. For `COc1cc(-c2cc(C(=O)Nc3cccc(C(C)=O)c3)c3cc(F)ccc3n2)cc(OC)c1OC`, the outcome was “active”. For `COc1cc(-c2cc(C(=O)Nc3cccc(C(C)=O)c3)c3cc(Br)ccc3n2)cc(OC)c1OC`, the outcome was “inactive”. `COc1cc(-c2cc(C(=O)Nc3cccc(C(C)=O)c3)c3ccc(Cl)cc3n2)cc(OC)c1OC` was tested, and the outcome was “inactive”. For `COc1cc(-c2cc(C(=O)NCC(=O)Nc3ccc(C(C)=O)cc3)c3cc(C)ccc3n2)cc(OC)c1OC`, the outcome was “active”. `COc1ccc2c(c1OC)C(=O)N1c3ccccc3C(=O)N(Cc3ccccc3Br)C21` (configuration not stated) was tested, and the outcome was “inactive”. For `COc1ccc2c(c1OC)C(=O)N1c3ccccc3C(=O)N(Cc3ccccc3)C21` (configuration not stated), the outcome was “inactive”. With `COc1cc(-c2cc(C(=O)NCC(=O)Nc3ccc(C(C)=O)cc3)c3cc(F)ccc3n2)cc(OC)c1OC` the outcome was “inactive”. With `COc1cc(-c2cc(C(=O)Nc3cccc(C(C)=O)c3)c3cc(C)ccc3n2)cc(OC)c1OC` the outcome was “active”. In the case of `COC(=O)CNC(=O)c1cccc(NC(=O)c2cc(-c3cc(OC)c(OC)c(OC)c3)nc3ccccc23)c1`, the outcome is reported as “inactive”. In the case of `COc1cc(-c2cc(C(=O)NCC(=O)Nc3cccc(C(C)=O)c3)c3cc(C)ccc3n2)cc(OC)c1OC`, the outcome is reported as “inactive”. With `COc1cc(-c2cc(C(=O)Nc3cccc(C(=O)N(C)C)c3)c3ccccc3n2)cc(OC)c1OC` the outcome was “inactive”. `CCOC(=O)c1cccc(NC(=O)c2cc(-c3cc(OC)c(OC)c(OC)c3)nc3ccc(OC)cc23)c1` was tested, and the outcome was “active”. `CCOC(=O)c1cccc(NC(=O)c2cc(-c3cc(OC)c(OC)c(OC)c3)nc3ccc(C)cc23)c1` was tested, and the outcome was “active”. `COc1ccc2nc(-c3cc(OC)c(OC)c(OC)c3)cc(C(=O)NCC(=O)Nc3ccc(C(C)=O)cc3)c2c1` was tested, and the outcome was “active”. With `COc1ccc(NC(=O)CNC(=O)c2cc(-c3cc(OC)c(OC)c(OC)c3)nc3ccccc23)cc1` the outcome was “inactive”. With `CCOC(=O)c1cccc(NC(=O)c2cc(-c3cc(OC)c(OC)c(OC)c3)nc3c(Cl)cccc23)c1` the outcome was “inactive”. `CCOC(=O)c1cccc(NC(=O)CNC(=O)c2cc(-c3cc(OC)c(OC)c(OC)c3)nc3c(Cl)cccc23)c1` was tested, and the outcome was “inactive”. In the case of `COc1ccc2c(c1OC)C(=O)N1c3ccccc3C(=O)N(Cc3ccccc3C)C21` (configuration not stated), the outcome is reported as “inactive”. With `COc1ccccc1CN1C(=O)c2ccccc2N2C(=O)c3c(ccc(OC)c3OC)C12` (configuration not stated) the outcome was “inactive”. `COc1cc(-c2cc(C(=O)Nc3cccc(-c4nn[nH]n4)c3)c3ccccc3n2)cc(OC)c1OC` was tested, and the outcome was “inactive”. `COc1cc(-c2cc(C(=O)NCC(=O)Nc3ccc(C(C)=O)cc3)c3ccccc3n2)cc(OC)c1OC` was tested, and the outcome was “inactive”. `COc1cc(-c2cc(C(=O)Nc3cccc(C(=O)O)c3)c3ccccc3n2)cc(OC)c1OC` was tested, and the outcome was “inactive”. `COc1ccc2c(c1OC)C(=O)N1c3ccccc3C(=O)N(Cc3cccc(F)c3)C21` (configuration not stated) was tested, and the outcome was “inactive”. `COc1ccc2c(c1OC)C(=O)N1c3ccccc3C(=O)N(Cc3ccc(F)cc3)C21` (configuration not stated) was tested, and the outcome was “inactive”. In the case of `CCOC(=O)c1cccc(NC(=O)c2cc(-c3cc(OC)c(OC)c(OC)c3)nc3cc(Cl)ccc23)c1`, the outcome is reported as “inactive”.

Source: PubChem BioAssay AID651642 (Sanford-Burnham Center for Chemical Genomics, 2012)
